Compounds with a hit are over-represented: about 4.2% of the library has one in this group of screens.
SW480 rereplic – DNA re-replication induction in SW480 cells. SW480 DNA re-replication, Hoechst DNA content imaging, 48 h. Potency, µM (top dose mostly 46.1 µM), inactives show at the highest dose re-replication activation, most hits filed as activators. 340,000 compounds, 1.8% hits; further: % of control where 0% means no effect; nearly all actives have a fitted effect of over 55% in size
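Readout is total intensity of Hoechst-stained nuclei, excited at 405 nm and collected at 500-530 nm. Compound treatment lasted 48 hr at 37 C in 5% CO2 before staining.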
Mito fusion yeast – blocks mitochondrial division or promotes mitochondrial fusion. S. cerevisiae fusion-defective mutant growth rescue, CellTiterGlo 48 h. Potency, µM (titrated, usually from 46.1 µM), inactives show at the top dose growth rescue (activation), actives largely listed as activators. 320,000 compounds, 0.23% hits; further: % of control where 0% means no effect; nearly all actives have a fitted effect of over 45% in size
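Temperature-sensitive fusion-defective S. cerevisiae (e.g. fzo1-1, mgm1-5) were grown with compound in YPEG medium (3% ethanol, 3% glycerol) for 48 hours at 37C. Growth rescue was measured as viability by CellTiterGlo luminescence after 10 minutes at ambient.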
a7 integrin act – integrin-mediated muscular dystrophy alleviation activation; alpha7betagal myoblasts, beta-gal FDG fluorescence, 48 h; Potency, µM (series often up to 38.3 µM), inactives show at the top dose activation, actives largely listed as activators; 350,000 compounds, 0.064% hits;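 further: 100% = response of the positive control SU9516; nearly all actives have a fitted effect of over 60% in size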
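Alpha7betagal+/- myoblasts (passage 13) were plated 16-24 hr, then exposed to compounds (1:260 dilution of DMSO stock) for 48 hours at 37C. After MPER lysis, β-galactosidase reporter activity was read as FDG fluorescence (ex 480/em 540) after 30 minutes.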
A-T KAP1 phos – potential ataxia-telangiectasia treatments restoring KAP-1 phosphorylation; F2112 A-T fibroblasts, KAP-1 phosphorylation AlphaLISA; neocarzinostatin DNA damage 30 min before lysis; Potency, µM (titrated, usually from 57.5 µM), without a hit: top-dose activation, actives largely listed as activators; 320,000 compounds, 0.19% hits; AID 485349; further: % of control where 0% means no effect; nearly all actives have a fitted effect of over 45% in size
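ATM-like activity read as KAP-1 phosphorylation via AlphaLISA donor/acceptor antibody pairs after lysis and 6 hr at 25C. Cells were ATM-null patient fibroblasts (F2112, hTERT), dosed 60 min, then exposed to the DSB inducer NCS for 30 min.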
MCF10A rereplic – induces DNA re-replication in MCF 10a normal breast cells | MCF 10A DNA re-replication, Hoechst nuclear intensity, 48 h | Potency, µM (doses to about 46.1 µM), inactives show at the highest dose activity, positive = re-replication, actives largely listed as activators | 350,000 compounds, 2.9% hits | AID 624296; further: % of control where 0% means no effect; nearly all actives have a fitted effect of over 50% in size
Active calls of the source: *; ? = inconclusive; / = no result given; [ ] = another dose, or the depositor's remark. The call rests on the fitted dose curve; in most records, active means well fitted activation curve with a large enough effect; inconclusive means small, poorly fitted or top-dose-only effect; inactive means no such curve, though single readings can be large or run the other way. Potency means the concentration at half of the fitted maximal effect.

SMILES	SW480 rereplic	Mito fusion yeast	a7 integrin act	A-T KAP1 phos	MCF10A rereplic
Cc1ccc(S(=O)(=O)Nc2ccccc2N2CCCCC2)cc1	?	/	0%	26%	16µM*
Cc1cc(/C=C2\SC(N)=NC2=O)c(C)n1-c1ccccc1	2%	2%	3%	0%	3%
Clc1ccc2oc(-c3cccnc3NCc3ccccc3)nc2c1	?	17%	9%	4%	16µM*
CC(C)(C)c1ccc(CSc2nnc(-c3ccccn3)n2Cc2ccco2)cc1	?	18%	-23%	-3%	16µM*
CCOC(=O)C1=C(C)NC2=C(C(=O)CCC2)C1c1cn(Cc2ccc(Cl)cc2Cl)nc1-c1ccccc1 (stereo not drawn)	2.8µM*	3%	-3%	6%	?
COCCNC(=S)NCCc1ccc(Cl)cc1Cl	16µM*	-6%	-22%	-2%	1%
COc1ccc(N=C2C(=S)N(c3ccc(OC)cc3)C(=NS(=O)(=O)c3ccccc3)N2c2ccccc2)cc1	-1%	/	14%	/	13%
CC1CN(S(=O)(=O)c2cccc(-c3cn4ccccc4n3)c2)CC(C)O1 (stereo not drawn)	13%	2.8µM*	1%	-22%	-5%
O=C(COC(=O)c1ccc(-c2nnc(-c3ccccc3)o2)cc1)c1ccccc1	16µM*	-4%	-10%	0%	?
CCOc1ccccc1NC(=O)c1cccc2ccccc12	?	-3%	-5%	4%	?
Cc1ccc(C(=O)COC(=O)c2ccc3c(c2)C(=O)N(c2cccc4ncccc24)C3=O)cc1C	1%	-3%	0%[7.66 µM]	1%	16µM*
C=CCOc1ccc(Oc2cc(C)nc(SC)n2)nn1	-6%	-1%	-4%	5%	-2%
O=C(Nc1ccc(Cl)c(S(=O)(=O)N2CCOCC2)c1)c1ccc(OCC2CCCO2)cc1 (stereo not drawn)	-18%	11%	-59%	10%	18µM*
Cc1nc(NC(=O)c2ccco2)sc1-c1csc(Nc2ccc(Cl)cc2)n1	-1%	7%	-15%	0%	4%
C/C(=N\NC(=O)c1ccccc1)c1ccc(NC(=O)c2cccs2)cc1	1.5µM*	1%	6%	-1%	17%
Cc1ccc(NC(=O)c2sc3nc(N4CCOCC4)c4c(c3c2N)CCCC4)cc1	/	/	-4%	/	/
Cc1ccc2nc(C(F)(F)F)c(C#N)c(N)c2c1	?	-6%	17%	7%	3.3µM*
Cc1cccc(-c2noc(CCCC(=O)NC3CCCC3)n2)c1	-11%	21%	-14%	-7%	1%
COc1ccc(N2CCN(C(=O)NC(=O)c3ccccc3)CC2)cc1	-5%	-1%	8%	-3%	5%
CSc1ccccc1OCc1cc(C(=O)N2CCCC2c2nonc2C)no1 (stereo not drawn)	-9%	-1%	-12%	-1%	2%
CCCC(=O)NC(c1ccc(OC)cc1)c1c(O)ccc2ccccc12 (stereo not drawn)	21µM*	2%	5%	2%	3.7µM*
CCc1ccc(S(=O)(=O)ON2C(=O)c3ccccc3C2=O)cc1	?	0%	-48%	5%	18µM*
COc1ccc2cc(C[C@@H]3CC[C@@H](CNC(N)=O)O3)ccc2c1	-7%	/	8%	1%	-4%
COc1cc(-c2nc(C(=O)NCC3CCCO3)cc3c2[nH]c2ccccc23)cc(OC)c1OC (stereo not drawn)	-3%	0%	-20%	14%	?
O=C(CN1CCN(c2cccc(Cl)c2)CC1)NC1CCCc2ccccc21 (stereo not drawn)	1%	21%	-4%	-10%	21µM*
Cc1cc(NC(=O)CCCS(=O)(=O)c2nc(-c3cccs3)cc(C(F)(F)F)n2)no1	?	-13%	-65%	-6%	4.1µM*
Cc1nn(-c2ccccc2)c(C)c1/C=N/NC(=O)c1cc(-c2ccc(Cl)s2)[nH]n1	5.2µM*	20%	-31%	3%	3.7µM*
CSc1ccc(S(=O)(=O)NCCSC(C)(C)C)cc1	8%	-1%	-12%	/	13%
COc1ccc(C2=NOC(CNC(=O)c3ccccc3Br)C2)c(OC)c1 (stereo not drawn)	5%	2%	15%	-1%	-6%
Cc1cc(OCC(=O)NNC(=O)c2cccnc2)cc(C)c1Cl	?	-1%	36%	6%	8%
